Rows were chosen to be rich in hits. Some 11% of all compounds tested hit in one or more screens of this group.
IL1B secr inh – qHTS for Inhibitors of Inflammasome Signaling: IL-1-beta AlphaLISA Primary Screen. activity change, % at 57.5 µM. 360,000 compounds, 4.7% hits. THP-1 LPS/ATP IL-1B secretion, AlphaLISA, 16 h; stronger effect = lower value. AID 743279, 2014; in the data active = activity change below about -50%; inconclusive = mostly about -30% to -49%; note: % is set by controls: 0 for no effect and ±100 for the full control effect
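THP-1 cells pretreated 1 hr with compounds (up to 57.5 uM final), then stimulated with LPS (250 ng/mL final) plus ATP (1.25 mM final); secreted IL-1B measured by AlphaLISA after 16 hr, decreased signal indicating inhibition.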
MCF10A rereplic – A quantitative high throughput screen for small molecules that induce DNA re-replication in MCF 10a normal breast cells; MCF 10A DNA re-replication, Hoechst nuclear intensity, 48 h; Potency, µM (series often up to 46.1 µM), without a hit: at the highest dose activity, positive = re-replication, hits mostly activators; 350,000 compounds, 2.9% hits; AID 624296, 2012; note: potency is the fitted concentration of half-maximal effect; % of control where 0% means no effect; nearly all actives have a fitted effect of over 50% in size
Gal4-VP16 FLuc – VP16 counterscreen qHTS for inhibitors of ROR gamma transcriptional activity; Drosophila S2 Gal4-VP16 UAS-luciferase, luminescence, 20 h; Potency, µM (top dose mostly 53.6 µM), inactives show at the highest dose activity, negative = inhibition, most hits filed as inhibitors; 310,000 compounds, 3.5% hits;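 note: Gal4-VP16 expression switched on by copper sulfate through the metallothionein promoter; potency is the fitted concentration of half-maximal effect; % is set by controls: 0 for no effect and ±100 for the full control effect; nearly all actives have a fitted effect of over 50% in size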
SW480 rerep – A quantitative high throughput screen for small molecules that induce DNA re-replication in SW480 colon adenocarcinoma cells. SW480 DNA re-replication, Hoechst DNA content imaging, 48 h. Potency, µM (doses to about 46.1 µM), for the others: top-dose re-replication activation, most hits filed as activators. 340,000 compounds, 1.8% hits; note: potency is the fitted concentration of half-maximal effect; % of control where 0% means no effect; nearly all actives have a fitted effect of over 55% in size
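Per well, 250 cells were exposed to pinned compound for 48 hr. Nuclear DNA was visualised with Hoechst (40 min, 37 C) and total object intensity recorded by fluorescence scanning.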
RORg inh – qHTS for inhibitors of ROR gamma transcriptional activity | Drosophila S2 Gal4-RORgamma UAS-luciferase reporter, 20 h | 310,000 compounds, 5.4% hits | AID 2551, 2010 | Potency, µM (titrated, usually from 53.6 µM), for inactives: at the highest dose activity change, negative = inhibition, actives largely listed as inhibitors | Nuclear receptor ROR-gamma (Mus musculus), P51450; note: potency is the fitted concentration of half-maximal effect; % is set by controls: 0 for no effect and ±100 for the full control effect; nearly all actives have a fitted effect of over 60% in size
Target sequence (P51450 whole entry, looked up, the tested form may be a part): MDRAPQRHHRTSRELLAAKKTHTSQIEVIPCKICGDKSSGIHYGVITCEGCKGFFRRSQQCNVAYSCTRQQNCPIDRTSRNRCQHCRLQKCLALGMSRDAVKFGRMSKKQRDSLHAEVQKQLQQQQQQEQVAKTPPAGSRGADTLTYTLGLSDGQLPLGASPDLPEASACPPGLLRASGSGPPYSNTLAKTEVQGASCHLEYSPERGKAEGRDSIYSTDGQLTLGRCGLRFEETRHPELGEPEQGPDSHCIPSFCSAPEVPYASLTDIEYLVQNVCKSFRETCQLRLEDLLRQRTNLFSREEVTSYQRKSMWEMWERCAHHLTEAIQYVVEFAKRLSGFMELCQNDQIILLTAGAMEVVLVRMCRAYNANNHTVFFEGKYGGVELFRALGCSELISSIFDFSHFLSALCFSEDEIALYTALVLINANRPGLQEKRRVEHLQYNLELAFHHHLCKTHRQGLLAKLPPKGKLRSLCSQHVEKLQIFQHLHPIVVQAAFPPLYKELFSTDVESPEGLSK
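Luminescence from a UAS-regulated Photinus luciferase reporter in stably transfected Drosophila Schneider cells is measured; decreased signal marks ROR gamma inhibition. Fusion expression is induced by 700 uM copper sulfate for 20 hr.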
An asterisk follows results filed as active; ? = inconclusive; · = no result given; [ ] = another dose, or the depositor's remark. Unless noted, calls come from the whole dose curve; as a rule, active = well fitted curve in the direction sought with a large enough effect; inconclusive = small, poorly fitted or top-dose-only effect, or another doubt; inactive = no such curve, though single readings can be large; an effect the other way counts as inactive or inconclusive.

SMILES | IL1B secr inh | MCF10A rereplic | Gal4-VP16 FLuc | SW480 rerep | RORg inh
COC(=O)C(O)(c1ccc(NC(=S)NC(=O)c2ccc(Cl)cc2Cl)c(C)c1)C(F)(F)F (centres undefined) | -21.2 | ? | ? | 17.3% | 8.91µM*
CCOC(=O)/C(C#N)=C1/SC(C)C(=O)N1c1ccc(Br)cc1 (centres undefined) | -3.7 | ? | -23.8% | 0.3% | 11.2µM*
COc1cc(C(c2c(C)[nH]n(-c3ccccc3)c2=O)c2c(C)[nH]n(-c3ccccc3)c2=O)cc(OC)c1OC | -78.1* | 1.6% | 5.0% | -4.0% | 7.9%
C[C@]12CCC3C(CCC4=C(Cl)C(=O)CC[C@@]43C)C1CCC2O (some centres undefined) | · | 19.0% | 4.7% | -9.8% | -8.6%
CCCCCn1c(N)c(C(=O)NCc2cccs2)c2nc3ccccc3nc21 | -15.5 | 5.17µM* | -17.7% | 2.59µM* | 26.8%
c1cc2c(c(N3CCNCC3)c1)OCCO2 | · | 4.2% | -2.5% | -1.3% | 2.9%
Cc1ccc(C(=O)Nc2nc3ccccc3[nH]2)cc1 | 32.2 | ? | 3.55µM* | ? | 2.51µM*
O=S(=O)(c1ccccc1C(F)(F)F)N1CCN(c2ncnc3sccc23)CC1 | -62.2* | ? | · | 10.5% | ·
COc1ccc(C=C2C(=O)NC(=S)NC2=O)cc1OC | 1.0 | -2.0% | · | 0.6% | ·
CCCC12CN3CCN(CC(C3)/C1=N\NC(=O)c1ccncc1)C2 | -2.0 | -4.4% | 9.2% | 5.8µM* | -12.0%
C=C(C)C(=O)CP(=O)(OCC)OCC | · | · | 4.5% | · | ?
COc1cccc(CNCCc2c[nH]c3ccccc23)c1 | -77.7* | 0.2% | -1.4% | ? | 7.7%
CCOC(=O)C1C(=O)NC2(C)CC1c1cc(OC)ccc1O2 (centres undefined) | -2.3 | ? | 11.5% | 7.5% | 16.6%[10 µM]
O=C1CCCC2C3CC(CN12)C1CCCCN1C3 (centres undefined) | · | · | 3.4% | · | -8.9%
CC1(C)CC(CCNCc2ccc3c(c2)OCO3)(Cc2ccccc2)CCO1 (centres undefined) | -96.4* | ? | -4.6% | ? | -2.4%
CCOC(=O)[C@]12Cc3cc(OC)ccc3[C@H]1N(C1CCCCC1)C(=O)c1cc(OC)ccc12 | -114.0* | · | · | · | ·
CC(=O)/C=C/c1ccccc1 | -5.0 | 2.4% | -8.0% | -2.2% | 23.0%
COCCOC(=O)c1c(N)n(Cc2ccccc2)c2nc3ccccc3nc12 | -17.4 | 2.3% | 9.2% | 24.6% | 16.1%
CC(=O)Oc1ccc2c3c1OC1[C@@H](OC(C)=O)C=C[C@H]4[C@H](C2)N(C)CC[C@]314 (some centres undefined) | · | 3.4% | 1.5% | -2.1% | 10.4%
O=S(=O)(CCN1CCN(c2ccccn2)CC1)c1ccc(Cl)cc1Cl | -21.8 | ? | 8.2% | 2.8% | -3.1%
C=C1C2C[C@]3(C4CC5[C@@]6(C)CC[C@H](O)[C@@]5(C3CC2=O)C4[N+]([O-])(CC)C6)[C@@H]1O (some centres undefined) | · | · | -3.2% | · | -5.0%
CCC(=NC1CC1)c1c(O)n(C2CCCCC2)c(=O)[nH]c1=O | 26.8 | 2.8% | 26.6% | -12.9% | 26.1%
Cc1ccc(/C=C2\C(=O)NC(=S)N(c3ccc(F)cc3)C2=O)o1 | 2.8 | 0.0% | 0.2% | 12.6% | ?
Clc1ccc(C(Cl)(Cl)Cl)cc1Cl | · | · | -4.3% | · | -0.7%
Cc1ccc(N=C=O)cc1N=C=O | · | · | 11.7% | · | ?
SMILES | IL1B secr inh | MCF10A rereplic | Gal4-VP16 FLuc | SW480 rerep | RORg inh
CCOc1cc(OP(=S)(OC)OC)nc(CC)n1 | · | · | -6.3% | · | 17.9%
Cc1ccccc1NC(=NCCCN1CC1)Nc1ccccc1C | ? | 20.6µM* | · | ? | ·
CCCCOCCCn1c(N)c(C(=O)OCCOC)c2nc3ccccc3nc21 | ? | 0.1% | -0.3% | ? | 33.3%
O=C(Nc1cccc(F)c1)N1CCC2(CC1)CCN(C(=O)Oc1ccccc1)CC2 | · | · | ? | · | 41.5%
Cc1cc(C(=O)Nc2ccc(CC(=O)O)cc2)c(C)o1 | -9.4 | 0.7% | ? | -2.5% | 11.2µM*
COc1ccc(CC(=O)N2CCN(C)CC2)cc1 | -15.0 | 13.2% | -6.4% | 0.3% | -3.0%
